Screens from PubChem.
Compounds with a hit are over-represented: about 0.86% of the library has one in this group of screens.
HIV TAR-Tat: HIV-1 TAR-Tat binding disruption | HIV-1 TAR RNA, Tat peptide displacement FRET; active compounds read high | z-score (test concentration not listed) | actives 0.6% (n = 100,000) | AID 1259389; active = z-score of 3 or more in at least 2 runs
CDC25B CDK2 inh: human CDC25B-CDK2/CyclinA binding inhibition | actives 0.72% (n = 94,000) | AID 1259370 | z-score (concentration not given with the values) | P30305+P24941 | HTRF CDC25B-CDK2/CyclinA binding, anti-His/anti-Flag; active compounds read high; in the data active = z-score above about 3.2
Numbers stand for hits; 0 = inactive; - = no result shown.

SMILES	HIV TAR-Tat	CDC25B CDK2 inh
Cn1c(=O)n(Cc2ccccc2Cl)c(=O)c2c1nc1n2CCN1Cc1ccco1	-	0
COc1cc(CNc2ccc3[nH]c(=O)[nH]c3c2)cc(Br)c1OCc1cccs1	-	8.87
COC(=O)c1ccc2c(c1)C1C=CCC1[C@@H](c1ccc(C(=O)O)cc1)N2 (stereo partly drawn)	7.4	0
Cc1ccc(S(=O)(=O)Nc2cc(Sc3nc(C)cc(C)n3)c(O)c3ccccc23)cc1	-	0
COc1cccc(Nc2ncc3c(n2)CCNC3)c1	0	0
Cc1cc2nc(NC3=NCN(Cc4ccco4)CN3)nc(C)c2cc1C	0	14
CCc1cccc2c1N[C@@H](c1ccc(C(=O)O)cc1)[C@H]1CC=C[C@@H]21	-	0
O=S(=O)(c1ccccc1)c1cnc2ccc(Cl)cc2c1N1CCCC1	0	0
Nc1nc(NCc2ccc(Cl)cc2)nc(N2CCCCC2)c1[N+](=O)[O-]	0	-
Cc1cc2oc(C(=O)Nc3sc4c(c3C(=O)NCc3ccco3)CCC4)cc(=O)c2cc1C	12	6.6
Cc1nc2c(c(SCC(N)=O)n1)CCC2	0	0
Cc1c(C(=O)CC#N)sc2ccc(Cl)cc12	-	0
CCc1nnc(NC(=O)Cn2c(=O)sc3ccccc32)s1	-	0
COC(=O)Cn1c(SCCOc2ccccc2)nc2ccccc21	0	0
CC(=O)Nc1nc(C)c(-c2csc(Nc3ccc(Cl)cc3)n2)s1	0	0
CC1CC(C)CN(c2cc(NCCCC(=O)O)c3c4c(onc24)-c2ccccc2C3=O)C1 (stereo not drawn)	0	3.04
CN(C)c1ccc(Nc2cc(N3CCOCC3)c3noc4c3c2C(=O)c2ccccc2-4)cc1	0	0
COc1cccc2c1OCC2=O	-	0
Cc1ccc(-c2c(N3CCN(c4cc(C)ccc4C)CC3)c(=O)c2=O)cc1	0	-
COc1ccc(Nc2cc(N3CCC(=O)CC3)c3noc4c3c2C(=O)c2ccccc2-4)cc1	0	0
CCOc1cc(CNc2ccc(O)cc2)cc(Br)c1OCc1cccs1	0	0
Cc1ccc(-c2nc3ccccc3s2)cc1NC(=O)c1cccc2ccccc12	-	0
O=c1c(O[C@@H]2O[C@H](CO)[C@@H](O)[C@H](O)[C@H]2O)c(-c2ccc(O)c(O)c2)oc2cc(O)cc(O)c12	28	-
COc1cccc(-c2cc3nc(-c4ccccc4)cc(=O)n3[nH]2)c1	-	0
NC(=O)CSc1nc2ccccc2c(=O)[nH]1	0	0
SMILES	HIV TAR-Tat	CDC25B CDK2 inh
CC(C)(CO)NCc1cc(Br)ccc1OCc1ccccc1	0	0
CC(C)C(=O)NC(C)c1nc(-c2ccc(C(C)(C)C)cc2)no1 (stereo not drawn)	0	0
CC1=C(c2ccccc2)S(=O)(=O)NC1=NCc1ccccn1	0	0
Cc1ccc2c(c1)C1C=CCC1C(C(=O)O)N2 (stereo not drawn)	0	0
CCOC(=O)c1c(C)oc2nc(C)nc(N3CCN(c4ccc(F)cc4)CC3)c12	0	-
COc1ccc(-c2cc(-c3cccnc3)c(C#N)c(N)n2)cc1	3.18	0
COc1cc(C2CC(=O)N3CN(Cc4ccccc4)CSC3=C2C#N)ccc1O (stereo not drawn)	0	4
C=CCNC(=O)c1ccc2snnc2c1	0	0
CC(=O)Nc1c2n(c3ccc(F)cc13)CC(C)(C(=O)NC1CCCCC1)N(CCC(C)C)C2=O (stereo not drawn)	0	-
CC(=O)N1CCSc2ccc(S(=O)(=O)Nc3ccc(Cl)cc3F)cc21	0	-
CCc1ccc(C2CC(=O)Nc3cc4c(cc32)OCCO4)cc1 (stereo not drawn)	0	4.4
CCC(C)Oc1ccc(C2C=C(C(=O)O)Nc3ncnn32)cc1OC (stereo not drawn)	0	0
Oc1c(CN2CCOCC2)ccc2cccnc12	0	0
Cc1cc(C)c2c(=O)cc(C(=O)Nc3sc4c(c3C(=O)NCc3ccco3)CCC4)oc2c1	0	4
COc1ccccc1OCCSc1nnc(-c2ccccc2C)o1	0	0
Cc1ccc(CS(=O)(=O)c2ncc(Cl)c(C(=O)Nc3nnc(C(C)C)s3)n2)cc1	0	5.5
CCCSCCCNC(=O)C1Cc2ccccc2N1C(=O)CC (stereo not drawn)	0	-
CC(C)c1ccc2c(c1)[C@@H]1C=CC[C@@H]1[C@H](c1ccc(C(=O)O)cc1)N2	-	0
COc1ccccc1N1C(=O)Nc2ccccc2S1(=O)=O	0	-
COc1cccc(-n2c(N)c(C(N)=O)sc2=S)c1	0	-
O=c1c(-c2ccc(O)cc2)coc2cc(O)cc(O)c12	0	0
CCOC(=O)Cc1cc(=O)n2[nH]c(-c3ccco3)nc2n1	0	13
COc1cccc2oc(-c3ccccc3)cc(=O)c12	0	-
CCOC(=O)N1CCN(C(=O)c2c(C)oc3ncnc(N4CCOCC4)c23)CC1	0	0
COc1ccc(CC(=O)NN)cc1OC	-	0
SMILES	HIV TAR-Tat	CDC25B CDK2 inh
CN1C(=O)CCc2cc(NS(=O)(=O)c3ccccc3Br)ccc21	0	-
Cc1nc(-c2nn(-c3ccccc3)c(=O)n(CC(=O)O)c2=O)no1	0	0
Nc1cccnc1Nc1ccccc1	0	0
CCn1nc(C)c(CNS(=O)(=O)c2ccc(OC)c(Cl)c2)c1C	0	-
O=C1CCSc2c1cccc2C(=O)N1CCOCC1	0	-
COc1cc2ncc(S(=O)(=O)c3ccccc3)c(N3CCC(C)CC3)c2cc1OC	0	0
COc1cc(C2CC(=O)N3CN(Cc4ccccc4)CSC3=C2C#N)cc(Br)c1O (stereo not drawn)	0	3.5
CCOC(=O)C1CCCN(c2cc(NCCO)c3c4c(onc24)-c2ccccc2C3=O)C1 (stereo not drawn)	8.83	0
O=C(NCCCO)Nc1ccc2snnc2c1	0	6.5
O=C(CSc1nc2ncccc2[nH]1)N1CCc2ccccc2C1	0	15
CCNC(=O)C1CCN(S(=O)(=O)c2cc(-c3noc(CC)n3)cs2)CC1	0	-
COc1ccc(-n2nc3ccc(N)cc3n2)cc1Cl	16	0
O=C(O)C1Cc2c([nH]c3ccccc23)C(c2ccccc2)N1 (stereo not drawn)	-	0
Nc1ccc(SCc2nc3ccccc3[nH]c2=O)cc1	0	-
Nc1ccc(-c2nc3cc(N)c(Cl)cc3[nH]2)cc1	5.51	0
COc1ccc(-c2nnc3c4cc5c(cc4n(Cc4ccccc4)cc2-3)OCCO5)cc1	0	0
CCC(C)N1C(=O)c2cc3occc3n2CC1(C)C(=O)NC1CCC(C)CC1 (stereo not drawn)	0	-
CSc1ccc(CCNC(=O)Nc2ccc3snnc3c2)cc1	0	0
O=C1CCCN1c1ccc(S(=O)(=O)N2CCc3ccccc32)cc1	0	-
COc1ccc(Oc2nc(N3CCCC3)c(Cl)c3c2N(CC2CCCO2)CCS3(=O)=O)cc1 (stereo not drawn)	0	9.4
O=C1CCC(=O)N1CCCn1c2ccccc2c2nc3ccccc3nc21	0	14
O=C1CCN(c2cc(Nc3ccc(C(=O)O)cc3)c3c4c(onc24)-c2ccccc2C3=O)CC1	27	0
CCOC(=O)c1[nH]c2sc(C)c(C)c2c1N	0	0
O=c1c2c(nc3cc(-c4ccccc4)[nH]n13)CCCC2	-	0
CCOC(=O)c1c(N)sc(C)c1C	0	0
Cc1cc(C)cc(N2C(=O)c3cc4occc4n3CC2(C)C(=O)NC2CCC(C)CC2)c1 (stereo not drawn)	11.8	-
COc1ccccc1-c1nc(COc2ccccc2-c2nnc(-c3ccccc3)o2)c(C)o1	0	-
CCNc1cc(N2CCCC(C(=O)OCC)C2)c2noc3c2c1C(=O)c1ccccc1-3 (stereo not drawn)	0	0
CC(C)C(NS(=O)(=O)c1cccs1)C(=O)NCCc1ccco1 (stereo not drawn)	0	-
CCC1=Nc2cc(C(=O)NC(C)CC)ccc2Sc2ccccc21 (stereo not drawn)	0	0
